The campaign covered roughly 2,500 compounds. About 360 (14%) were called active. Not all results are given here. A number with no mark means an inactive call.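 How the source made its calls: active means signal-lowering compounds whose fitted half-maximal concentration AC50 is no higher than ten times their top tested concentration; inconclusive means flat curve with 30 to 70% inhibition, or poor fit; inactive means flat within 30%, signal increase, or AC50 above limit.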

The assay is described as follows: non-specific inhibitors of H2O2 luminol chemiluminescence – biochemical, luminescence, no ALR or DTT, cherry-pick, artefact control for ALR inhibitor project, dose response (AID 540356).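 On activity change, negative = inhibition: 0% = median of neutral control wells and -100% = median of quercitin 100 µM wells.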 Conditions: HRP/H2O2 luminol luminescence counterscreen; series mostly up to 10 µM; activity change, negative = inhibition: at the top concentration.
With `COc1ccc(NC2c3ccccc3C(=O)N2c2cccnc2)cc1Cl` (stereo unspecified), the “activity change, negative = inhibition” value is -3.2%.

Turning to `CC1(C)Nc2ccccc2N(CC(=O)N2CCCCC2)C1=O`, the “activity change, negative = inhibition” value was -0.3%.

For the compound `Oc1ccc(/C=N/n2c(COc3ccccc3)n[nH]c2=S)cc1O`, the “activity change, negative = inhibition” value was -17.1%.

On to `COc1ccc(C(=O)N2CCCC(Nc3ccc(C)c(C)c3)C2)cc1` (stereo unspecified), for which the “activity change, negative = inhibition” value is -3.42%.

With `Cc1cc(C)nc(NNC(=O)c2ccccc2O)n1`, the “activity change, negative = inhibition” value was -6.11%.

Turning to `c1ccc(CNc2ncnc3sc4c(c23)CCCC4)nc1`, the “activity change, negative = inhibition” value is 0.476%.

Consider `CN=c1scc(-c2ccccc2F)n1/N=C(\C)c1cccnc1`, for which the “activity change, negative = inhibition” value is 3.25%.

For `c1ccc(NNC2=NCCCCC2)cc1`, the AC50 is 6.06 µM (active).

For `c1ccc2c(-c3csc(-c4ccncc4)n3)c[nH]c2c1`, the “activity change, negative = inhibition” value was -10.2%.

In the case of `O=C(CCc1ccccc1)N1CCN(c2ccc(F)cc2)CC1`, the “activity change, negative = inhibition” value was -3.68%.

Broadly, the AC50 is the concentration at which the activity in the assay is half-maximal.

With `CC(=O)c1ccc(S(=O)(=O)Nc2cccc(S(=O)(=O)NC3=NCCC3)c2)cc1`, the “activity change, negative = inhibition” value was 0.003%.

In the case of `COc1ccccc1-c1cc(-c2ccc(O)cc2)nc(N)c1C#N`, the “activity change, negative = inhibition” value is -2.09%.

As for `ClCc1csc(-c2ccc(Cl)cc2)n1`, the “activity change, negative = inhibition” value was -0.804%.

On to `Oc1cc2c(cc1O)C(c1ccccc1)CNCC2` (stereo unspecified), for which the AC50 is 4.68 µM (active).

As to `CC(NC(=O)C(=O)N1CCCCC1)C(c1cccs1)N1CCN(c2ccc(F)cc2)CC1` (stereo unspecified), the “activity change, negative = inhibition” value is -2.02%.

Consider `S=c1nccc(-c2cccs2)[nH]1`, for which the AC50 was 3.95 µM (active).

For `CCN(CCNC(=O)C1CCN(S(=O)(=O)c2cccc3nsnc23)CC1)c1ccccc1`, the “activity change, negative = inhibition” value is -0.842%.

Take `Cc1nc(C)c(/C(O)=C\c2nc3ccc([N+](=O)[O-])cc3oc2=O)o1`: the “activity change, negative = inhibition” value was -6.55%.

Take `Oc1[nH]c2ccccc2c1C1=NCCCC1`: the “activity change, negative = inhibition” value is -3.74%. Turning to `CCN(CC)c1ccc(/C=N/NC(=O)CC(C)C)cc1`, the “activity change, negative = inhibition” value is -1.9%.

Consider `O=[N+]([O-])c1ccc(CSC2=NCCN2)cc1`, for which the “activity change, negative = inhibition” value was -0.782%.

For the compound `Cn1c(C2CCCCC2)nc2cc(N)ccc21`, the “activity change, negative = inhibition” value is -6.46%.

`O=C(NNc1c2ccccc2nc2ccccc12)c1ccc(O)cc1O`: the “activity change, negative = inhibition” value was -6.84%.

As to `O=Cc1ccc(O)c(O)c1`, the “activity change, negative = inhibition” value is -9.22%.

With `Cc1ccc(Nc2nc(-c3ccc(O)cc3O)cs2)nc1`, the “activity change, negative = inhibition” value is -1.74%.

Consider `Cc1ccc(CN2CCN(/N=C/c3ccc(O)c(O)c3)CC2)cc1`, for which the “activity change, negative = inhibition” value was -16.5%.

Regarding `CCN(CC)c1ccc(NC(=O)c2ccc(Br)o2)c(C)c1`, the “activity change, negative = inhibition” value is -5.68%.

Consider `O=C(O)C(c1ccccc1)N1C(=O)/C(=C\c2ccc(-c3cccc(Cl)c3)o2)SC1=S` (stereo unspecified), for which the “activity change, negative = inhibition” value is -3.18%.

Turning to `COc1ccc(CC(=O)N2CCN=C2SCc2cccc([N+](=O)[O-])c2)cc1`, the “activity change, negative = inhibition” value is -3.08%.

As for `Cc1ccc(-c2cnc(SCCNC(=O)c3ccco3)[nH]2)cc1`, the “activity change, negative = inhibition” value was -8.49%.

For `S=c1nc(-c2cccc(Cl)c2)[nH][nH]1`, the “activity change, negative = inhibition” value was -9.58%.

Take `COc1cc(/C(C)=N/NC(=O)Cc2c(C)[nH][nH]c2=O)ccc1O`: the AC50 is 5.67 µM (active).

For `O=C(Cn1cc(C(F)(F)F)ccc1=O)N/N=C/c1ccc(O)cc1`, the “activity change, negative = inhibition” value was -3.05%.

With `O=C(O)c1cc(O)ccc1NC(=O)c1cccc2ccccc12`, the “activity change, negative = inhibition” value was -8.12%.

Turning to `Cc1ccc(C(=O)NCCSc2snnc2C)cc1`, the “activity change, negative = inhibition” value was 7.72%.

Take `CCN(CC)Cc1c(-c2ccccc2)[nH]c2ccc(C)cc2c1=O`: the “activity change, negative = inhibition” value was -0.224%.

Consider `Cc1cccnc1Nc1nc(-c2ccc(O)cc2O)cs1`, for which the “activity change, negative = inhibition” value is -5.97%.

On to `COc1ccccc1N1CCN(S(=O)(=O)c2cccc(F)c2)CC1`, for which the “activity change, negative = inhibition” value was -2.52%.

As to `COc1ccc(-n2c(-c3ccc(OC)c(OC)c3)n[nH]c2=S)cc1`, the “activity change, negative = inhibition” value was -7.41%.

As to `CCN(CC)c1ccc(NC(=O)c2ccc(Br)o2)cc1`, the AC50 was greater than 10 µM.

For the compound `COc1cc(-n2c(-c3ccccc3)n[nH]c2=S)c(OC)cc1Cl`, the “activity change, negative = inhibition” value is -5.76%.

Turning to `O=C(CN1CCN(c2ccccc2)CC1)Nc1ccccc1Cl`, the “activity change, negative = inhibition” value was -0.658%.

Regarding `CN(C)c1ccc(/C=N/NC(=O)CCC(=O)NCc2ccccc2)cc1`, the “activity change, negative = inhibition” value is 1.49%.

Regarding `O=C1CCCN1CCCNc1ncnc2c1[nH]c1ccc(Cl)cc12`, the “activity change, negative = inhibition” value was -0.822%.

Regarding `CCN(CC)CCCN(C(=O)c1cccc(C)c1)c1nc(-c2ccc(OC)cc2)cs1`, the “activity change, negative = inhibition” value was -3.71%.

In the case of `CSc1nc(O)c(Nc2cccc(Cl)c2)c(=O)[nH]1`, the “activity change, negative = inhibition” value was -7.18%.

In the case of `Nc1cccc(C(=O)Nc2ccc3nc(-c4cccnc4)[nH]c3c2)c1`, the “activity change, negative = inhibition” value is -4.09%.

For `CC(=O)Nc1ccc(S(=O)(=O)Nc2ccc(Nc3ccccc3)cc2)cc1`, the “activity change, negative = inhibition” value was -7.75%.

With `COc1ccc(C2CC(c3ccccc3)=NN2c2ccccc2)c(C(=O)O)c1OC` (stereo unspecified), the “activity change, negative = inhibition” value was -9.87%.

As to `Cc1ccc(NC2CCCN(C(=O)c3cc4ncccn4n3)C2)cc1C` (stereo unspecified), the “activity change, negative = inhibition” value is -0.727%.

Consider `O=c1cc(-c2cccc([N+](=O)[O-])c2)[nH][nH]1`, for which the “activity change, negative = inhibition” value is -18%.

In the case of `COc1cc(/C=N/N2CCCCC2)cc([N+](=O)[O-])c1O`, the “activity change, negative = inhibition” value was -15.9%.

Regarding `Cc1ccc(S(=O)(=O)N2CCN=C2SCc2cccnc2)cc1`, the “activity change, negative = inhibition” value is -1.98%.

For `O=C(NNc1nc2ccccc2s1)c1ccccc1F`, the AC50 was 5.35 µM (active).

Consider `O=C(Cc1ccc(Cl)cc1)N1CCN(c2ccccc2)CC1`, for which the “activity change, negative = inhibition” value was -0.387%.

In the case of `CCN(CC)c1ccc(NC(=O)CN2CCN(c3ccc(F)cc3)CC2)cc1`, the “activity change, negative = inhibition” value was -1.86%.

On to `S=c1[nH]nc(-c2ccncc2)n1/N=C/C=C/c1ccccc1`, for which the “activity change, negative = inhibition” value was -11.5%.

Take `Cc1ccc(S(=O)(=O)NNC(=O)c2ccc3ccccc3n2)cc1`: the “activity change, negative = inhibition” value is -12.9%.

Consider `CCS(=O)(=O)N1Cc2ccccc2CC1C(=O)N1CCN(c2ccccc2)CC1` (stereo unspecified), for which the “activity change, negative = inhibition” value was 1.97%.

`O=C1CC(=O)N(c2ccccc2)N1c1ccccc1`: the “activity change, negative = inhibition” value was -4.55%.

For the compound `COc1cc(/C=N/Nc2ccc([N+](=O)[O-])cn2)cc(OC)c1O`, the “activity change, negative = inhibition” value was -0.153%.

For the compound `O=C(O)CCc1ccc(-c2cccs2)n1NC(=O)c1cccs1`, the “activity change, negative = inhibition” value is -2.5%.

Consider `CN(C)c1cccc(C(=O)NCc2ccccc2)c1`, for which the “activity change, negative = inhibition” value is 2.16%.

In the case of `COC(=O)c1sccc1NC(=O)c1cc(C)on1`, the “activity change, negative = inhibition” value was 2.59%.

Regarding `COc1ccc(N2CCN(C(=O)c3ccc(SC)cc3OC)CC2)cc1`, the “activity change, negative = inhibition” value is 0.908%.

For the compound `C/C(=N\Nc1ccc(C(=O)O)cc1)c1ccc(Br)cc1`, the “activity change, negative = inhibition” value was 0.548%.

Take `O=S(c1ccc2ccccc2c1)c1cnns1` (stereo unspecified): the “activity change, negative = inhibition” value was -1.35%.

`Clc1ccc(/C=C/c2ncc3ccccn23)cc1`: the “activity change, negative = inhibition” value is -2.76%.

As to `O=C(NCCc1ccc(O)cc1)c1ccc(Cl)cc1`, the “activity change, negative = inhibition” value is -4.94%.

For `Oc1c(Cl)cc(Cl)cc1CNc1ccc(Br)cn1`, the “activity change, negative = inhibition” value was -1.14%.

For `CCN(CC)c1ccc(/C=N\NC(N)=O)cc1`, the “activity change, negative = inhibition” value was -3.71%.

In the case of `Oc1ccc(-c2nc(-c3ccc(O)c(O)c3)cs2)cc1`, the AC50 was 6.17 µM (active).

Regarding `Cc1ccc(NC(=O)CN(c2ccc3c(c2)OCO3)S(=O)(=O)c2c(C)n[nH]c2C)cc1`, the “activity change, negative = inhibition” value was -1.61%.

As to `O=C(CNc1ccc2ccccc2c1)NNC1=NCCC1`, the “activity change, negative = inhibition” value is -0.851%.

As for `Cc1c(Br)c(=O)oc2c(Br)c(O)c(O)cc12`, the AC50 was 7.79 µM (active).

As to `CN(C)S(=O)(=O)c1ccc(-c2cn3ccccc3n2)cc1`, the “activity change, negative = inhibition” value is -0.3%.

The record behind these values is PubChem BioAssay AID540356 (Broad Institute, 2011).
